Experimental data: the supplement of paper PMC6555819

Assays:
Assay in all cases: PBM binding z-score (relative to random genomic background probes); higher = stronger binding; sequences stand for … in GC…GCGATTGACAGCGTAGAATGAAGG
[1] = test system: RARb homodimer (NR concentration 270 nM)
In short: (§1)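 Ligand-free nuclear receptor dimers were applied to custom Agilent 4×180K protein-binding microarrays whose double-stranded probes carried direct-repeat seeds, single-nucleotide variants, half-site ablations and random human genomic background sequences in 34-nt variable regions. Incubation lasted 1 h. Binding z-scores were computed against the random background probes from regression-normalized fluorescence.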

[2] = test system: RARg:RXRa (NR concentration 270 nM, RXRa partner concentration 90 nM)
In short: as §1

[3] = test system: RARg homodimer (NR concentration 270 nM)
In short: as §1

[4] = test system: RXRa DBDmut IVT, anti-RXR (DBD mutation: RXRa K156A/R161A, NR concentration 90 nM)
In short: as §1

[5] = test system: RXRa homodimer (NR concentration 180 nM)
In short: as §1

[6] = test system: THRa:RXRa (NR concentration 90 nM, RXRa partner concentration 90 nM)
In short: as §1

[7] = test system: THRa homodimer (NR concentration 90 nM)
In short: as §1

[8] = test system: VDR:RXRa (NR concentration 270 nM, RXRa partner concentration 90 nM)
In short: as §1

[9] = test system: VDR homodimer (NR concentration 270 nM)
In short: as §1

Sequence | PBM binding z-score [1] | PBM binding z-score [2] | PBM binding z-score [3] | PBM binding z-score [4] | PBM binding z-score [5] | PBM binding z-score [6] | PBM binding z-score [7] | PBM binding z-score [8] | PBM binding z-score [9]
CAAACTGGGTCACCGGAAGGTCAAAGTCCGCATG | 5.45 | 8.27 | 7.08 | 0.907 | 6.37 | 4.2 | 1.61 | 5.93 | 2.92
ATATGTAGGTTAAGGGTCATACAGGTTGGTTCGC | 4.12 | 5.01 | 3.57 | 2.4 | 6.23 | 3.48 | 1.48 | 5.42 | 4.2
TCATATAGGTAAAAGGTGAAACTCGGTGTGGTAA | 2.15 | 2.48 | 1.17 | 1.9 | 3.81 | 2.16 | 0.677 | 2.04 | 0.686
ACTAGCAGCCCAAGTTTGGGTCACTCAAACAAAG | 1.74 | 0.618 | 0.518 | -0.56 | 0.612 | 2.1 | 1.15 | 0.327 | -0.0283
CCTTACGGGTCACTGACAGGTTACAGCATTTGGA | 3.43 | 6.18 | 4.87 | 1.94 | 5.36 | 3.08 | 0.386 | 3.76 | 1.01
GCTGCTAGGTCAGGTTCGTCAGCTAACGGGTACG | 2.25 | 2.25 | 3.35 | 1.63 | 1.24 | 1.94 | 0.323 | 1.44 | 2.58
GCAGACAGGTGAAACGCAGGTAACTAAGGGTGGC | 0.042 | 0.719 | 0.208 | -0.64 | 0.593 | 1.15 | -0.719 | -0.407 | -0.867
CGAGACAGGTGAGAAGGTAACTCAGCCTCGATTA | 0.319 | 0.434 | 0.338 | -0.6 | 0.212 | 0.0357 | -0.411 | -0.375 | -0.621
CCTAATTGGTCAAGGTCACACACGCTATAGGTAC | 4.67 | 4.73 | 4.86 | 2.36 | 4.64 | 4.34 | 4.13 | 4.03 | 3.38
ATATGTAGGTTAGCTGGGGTCATTTAGACTAGGC | 3.75 | 3.88 | 2.65 | 2.15 | 5.02 | 5.36 | 3 | 5.97 | 4.51
CAGCCTAGGTCAGGGCCAGGATAGGAGGAACGTT | 2.32 | 3.04 | 3.91 | -0.715 | 1.53 | 2.31 | 0.538 | 0.0936 | -0.171
TGAATGAGGTTATAAGACCAGGGAACGTTGCAAA | 0.0287 | 1.39 | 0.814 | 0.698 | 1.99 | 1.77 | -0.0902 | 0.916 | 0.336
TCAGACAGGCGAAGGTAACTCAGGTACGCAGTCG | -0.405 | -0.089 | -0.377 | 0.863 | 0.579 | 0.951 | -0.297 | 0.498 | -0.35
ATATGGAGGTTACATCCGGGTCATTCAGGCTATG | 3.23 | 4.87 | 2.66 | 1.17 | 4.23 | 4.11 | 2.74 | 5.05 | 3.3
GATGCTAGGTCAACTGATGGTCAGCTAAAGCTCG | 3.45 | 5.12 | 5.33 | 1.06 | 2.84 | 2.98 | 0.992 | 1.69 | -0.0193
ATATGTAGGTTACATCCGGCTCATTCAGGCTATG | 0.467 | 0.906 | 1.15 | 0.846 | 0.829 | 1.09 | 0.4 | 0.412 | 0.27
